Drawing on PubChem BioAssay (NCI), this text covers growth for 15 compounds.

Common to all, as to assay: NCI-60 one-dose screen, 48 h (100 = growth as untreated, 0 = no growth, -100 = all killed)
Settings in all cases: 10 µM unless noted

Assay [1] has as its system NCI-H23 lung.
For assay [2], the system named is NCI-H226 lung.
In assay [3] the test system is NCI-H322M lung.
In assay [4] the test system is HOP-62 NSCLC.
Assay [5] has as its system NCI-H460 lung.
Assay [6] relates to HOP-92 NSCLC.
The subject of assay [7] is NCI-H522 lung.
For assay [8], the system named is A549/ATCC NSCLC.
For assay [9], the system named is 786-0 renal.
For assay [10], the system named is COLO 205 colon.

Each structure is given as a SMILES string. “And” between values parts separate entries of the source, which are not always exact repeats. Identical values can stand only once. This is part of a sample that, as a whole, favours compounds with a hit. Of some 83,000 tested, about 20% had one in any assay.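 Growth was measured after 48 h exposure to one concentration of compound in 96-well plates. Values under 10 count as active.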 The source made the active and inactive calls.

On to `C=C(Cl)C(=NC(C)(C)C)Nc1ccccc1C`, for which the growth was 98.8% (inactive) in assay [1]; 102% (inactive) in [2]; 109% (inactive) in assay [3]; 92.4% (inactive) in assay [4]; 106% (inactive) in assay [5]; 84.9% (inactive) in assay [6]. Besides, the growth in assay [7] was 67.7% (inactive); in assay [8], 111% (inactive); in assay [9] it was 97.9% (inactive); in [10], 55.2% (inactive).

Turning to `Cc1ccc(NS(=O)(=O)c2ccc(C)cc2)cc1`, the growth in assay [1] was 100% (inactive) and 98.2% (inactive); in assay [2], 95.9% (inactive) and 88.6% (inactive); in assay [3], 102% (inactive) and 91.5% (inactive); in assay [4], 98.5% (inactive) and 92.7% (inactive); in assay [5], 107% (inactive) and 106% (inactive); in [6] it was 100% (inactive) and 96.7% (inactive). Also, the growth in [7] was 97.9% (inactive) and 77.9% (inactive); in assay [8] it was 88.1% (inactive) and 107% (inactive); in assay [9] it was 100% (inactive) and 99.3% (inactive); in assay [10], 111% (inactive) and 103% (inactive).

With `CCCCCCCCCCCCCCCCOP(=O)([O-])OCC[N+](C)(C)C`, the growth in assay [1] is 73.6% (inactive); in assay [2] it was 31.5% (inactive); in [3] it was 81.8% (inactive); in assay [4], 19.5% (inactive); in assay [5] it was 3.97% (active); in assay [6], -24.8% (active). Further, the growth in [7] was -55.1% (active); in assay [8] it was 31.8% (inactive); in assay [9], 48.6% (inactive); in [10] it was 10.6% (inactive).

For `COc1ccccc1OC(=O)Oc1ccccc1OC`, the growth in assay [1] was 101% (inactive) and 95.5% (inactive); in assay [2], 99.7% (inactive) and 106% (inactive); in [3] it was 94.3% (inactive) and 99.5% (inactive); in assay [4], 120% (inactive) and 100% (inactive); in [5], 108% (inactive) and 104% (inactive); in assay [6], 108% (inactive) and -0.941% (active). The growth in assay [7] was 85.3% (inactive) and 92.5% (inactive); in [8], 90.1% (inactive) and 109% (inactive); in [9] it was 103% (inactive) and 96.6% (inactive); in [10], 123% (inactive) and 104% (inactive).

With `O=C1NC(=O)/C(=C/C=C/c2ccccc2)S1`, the growth in assay [1] was 32.6% (inactive); in assay [2], 75.8% (inactive); in assay [3], 51.4% (inactive); in assay [4] it was 22.5% (inactive); in [5], 10.6% (inactive); in [6] it was 45.2% (inactive). Moreover, the growth in assay [7] is 24.4% (inactive); in [8], 89.1% (inactive); in assay [9], 1.55% (active); in [10], 80.7% (inactive).

Turning to `CNc1ccc2c(c1)c1ccccc1n2C`, the growth was 85.2% (inactive) in assay [1]; 101% (inactive) in assay [2]; 98.4% (inactive) in [3]; 100% (inactive) in assay [4]; 108% (inactive) in [5]; 99.5% (inactive) in assay [6]. In addition, the growth in [7] is 92.4% (inactive); in assay [8], 105% (inactive); in [9], 105% (inactive); in assay [10] it was 111% (inactive).

Regarding `CN(C)C(=O)SC1=C(c2c(Cl)cccc2Cl)C(=O)c2ccccc21`, the growth in assay [1] was 70.6% (inactive); in assay [2], 111% (inactive); in [3], 98.3% (inactive); in [4], 92.2% (inactive); in [5], 98.7% (inactive); in assay [6], 3.58% (active). Moreover, the growth in assay [7] is -74.3% (active); in assay [8], 110% (inactive); in assay [9] it was 71.5% (inactive); in assay [10], -81.8% (active).

Regarding `COc1cc(/C=C/C(C)=O)ccc1O`, the growth was 96.6% (inactive) and 94.1% (inactive) in assay [1]; 95.3% (inactive) and 111% (inactive) in [2]; 88.4% (inactive) and 115% (inactive) in [3]; 94.2% (inactive) and 111% (inactive) in assay [4]; 102% (inactive) and 110% (inactive) in [5]; 73.3% (inactive) in [6]. For the same compound, the growth is 98.1% (inactive) and 100% (inactive) in assay [8]; 121% (inactive) and 114% (inactive) in [9]; 97.5% (inactive) and 120% (inactive) in assay [10].

Turning to `CC(=O)C(=Cc1ccc(C=C(C(C)=O)C(C)=O)cc1)C(C)=O`, the growth in assay [1] is 4.19% (active); in assay [2], -14.5% (active); in [3] it was 102% (inactive); in assay [4], 83.2% (inactive); in assay [5] it was 36.2% (inactive); in [6], 81.6% (inactive). Besides, the growth is -53.9% (active) in assay [7], 84.2% (inactive) in assay [8], 2.51% (active) in assay [9] and -70.9% (active) in assay [10].

With `CNc1ccc(N)cc1`, the growth in assay [1] was 103% (inactive); in [2], 96.4% (inactive); in [3] it was 103% (inactive); in [4], 106% (inactive); in assay [5], 106% (inactive); in assay [6], 135% (inactive). The growth was 87.5% (inactive) in [7], 111% (inactive) in assay [8], 110% (inactive) in assay [9] and 141% (inactive) in [10].

Consider `O=C(O)c1ccc2c3c(ncnc13)-c1ccccc1C2=O`, for which the growth in assay [1] was -76.7% (active); in assay [2], 52.4% (inactive); in assay [3], 23.7% (inactive); in assay [4], 12.3% (inactive); in assay [5] it was 11.5% (inactive); in assay [6], 81% (inactive). The growth in [7] was 77.7% (inactive); in [8] it was -6.25% (active); in assay [9], 84.5% (inactive); in assay [10], 54.7% (inactive).

As for `CN(C)c1ccc(N=Nc2cccc3ccccc23)cc1`, the growth in assay [1] is 84.3% (inactive); in assay [2] it was 63.5% (inactive); in [3] it was 94.4% (inactive); in assay [4], 85.7% (inactive); in assay [5], 92.7% (inactive); in [6], 74% (inactive). Also, the growth is 95% (inactive) in assay [7], 89.8% (inactive) in assay [8], 100% (inactive) in assay [9] and 87.2% (inactive) in assay [10].

Consider `NC1=CC(=O)c2ccccc2C1=O`, for which the growth in [1] was 40.2% (inactive); in assay [2], 91.7% (inactive); in [3] it was 97% (inactive); in [4], 80.9% (inactive); in [5] it was 89.8% (inactive); in assay [6] it was 91.4% (inactive). In addition, the growth in assay [7] was 89.4% (inactive); in [8], 75.9% (inactive); in assay [9] it was 105% (inactive); in assay [10] it was 104% (inactive).

For `O=C1N[C@H]2[C@H](CS[C@H]2CCCCC(=O)N(CCP(c2ccccc2)c2ccccc2)CCP(c2ccccc2)c2ccccc2)N1`, the growth was 67.8% (inactive) in [1]; 89.5% (inactive) in assay [2]; 79.2% (inactive) in [3]; 80.3% (inactive) in [4]; 41.3% (inactive) in assay [5]; 56.1% (inactive) in [6]. In addition, the growth in [7] is 57.6% (inactive); in assay [8] it was 76.6% (inactive); in assay [9] it was 82.8% (inactive); in assay [10] it was 29.9% (inactive).

Turning to `CCCCCCC(C)c1ccccc1O` (stereo not drawn) (tested in a mixture with another compound), the growth in assay [1] is 90.2% (inactive); in assay [2] it was 109% (inactive); in assay [3], 117% (inactive); in [4], 99% (inactive); in [5], 101% (inactive); in assay [6] it was 69.1% (inactive). Besides, the growth is 105% (inactive) in assay [7], 100% (inactive) in assay [8] and 108% (inactive) in assay [10].
